Source: PubChem BioAssay
Hits are enriched below; roughly 21% of the tested compounds scored in any of these assays.
Pf growth 48h: inhibits P. falciparum growth in the first generation, 48 h; P. falciparum luciferase growth in erythrocytes, 48 h; Potency, µM (series often up to 28.7 µM), for inactives: top-dose activity change, negative = inhibition, actives largely listed as inhibitors; hit rate 5.9% among 310,000; active = well fitted inhibition curve with a large enough effect; inconclusive = small, poorly fitted or top-dose-only effect, or another doubt; inactive = no such curve, though single readings can be large or run the other way; also: potency is read from the fitted curve at half-maximal effect; % is scaled to controls: 0 for no effect and ±100 for the full control effect
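Cell-based growth assay: transgenic P. falciparum expressing firefly luciferase, cultured in red cells within RPMI 1640 containing 0.5% w/v Albumax, 24 mM bicarbonate and gentamycin. A drop in luciferase activity indicates inhibition.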
NS1 inh: inhibitors of influenza NS1 protein function. hit rate 0.4% among 270,000. Potency, µM (series often up to 46.1 µM), inactives show top-dose activity, positive = more growth. AID 2326; also: potency is read from the fitted curve at half-maximal effect; actives are rising curves; nearly all actives have a fitted effect of over 50% in size
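Read-out: OD600 growth recovery of NS1-expressing budding yeast. Cells grown overnight at 30C in -URA glucose medium, washed, resuspended and diluted 1:100 in 2% galactose assay medium, pH 6.0. Same strain lacking NS1 served as positive control.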
Cycloheximide cs: affects cycloheximide protein synthesis inhibition readout, counter-screen; cell reporter, cycloheximide protein synthesis inhibition counterscreen; max response, %; hit rate 12% among 300,000; AID 2314; in the data active = max response mostly above about 13%, no sharp cut-off; inactive = mostly below about 14%; also: read at 38.3 µM for the half of the compounds with a filed dose; 0% is about no effect
Pf growth 96h: P. falciparum growth inhibition at 96 hour, primary screen for plastid delayed-death inhibitors. hit rate 6.9% among 320,000. Potency, µM (doses to about 28.7 µM), inactives show at the highest dose activity change, negative = inhibition, actives largely listed as inhibitors. P. falciparum luciferase reporter growth, 96 h; active = well fitted inhibition curve with a large enough effect; inconclusive = small, poorly fitted or top-dose-only effect, or another doubt; inactive = no such curve, though single readings can be large or run the other way; also: potency is read from the fitted curve at half-maximal effect; % is scaled to controls: 0 for no effect and ±100 for the full control effect
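Parasite growth measured via integrated firefly luciferase reporter in P. falciparum. Infected erythrocytes at 2% hematocrit, 0.05% parasitemia final were treated 96 hours at 37 C under 5% CO2, and luminescence was read.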
SARS PLP yeast: inhibitors of SARS-CoV papain-like protease in yeast. Potency, µM (doses to about 32.9 µM), inactives show at the top dose activity, positive = growth rescue, actives largely listed as activators. hit rate 0.19% among 330,000. AID 485353. S. cerevisiae expressing SARS-CoV PLpro, growth rescue; also: potency is read from the fitted curve at half-maximal effect; 0% is about no effect; nearly all actives have a fitted effect of over 55% in size
Shiga inhibitor: inhibitors of Shiga toxin in Vero cells | Vero cells, Shiga toxin protein synthesis inhibition reporter | inhibition, % at 38.7 µM | hit rate 9.2% among 290,000; in the data active = inhibition mostly above about 28%, no sharp cut-off; inactive = mostly below about 43%; also: 0% is about no effect
Starred values were filed as active, the others as inactive; [ ] = dose if it differs, or a comment. Unless noted, calls follow the shape of the full dose curve.

COc1ccccc1CCN1CCCC(CN(C)C(=O)CCC(=O)N(C)C)C1 (stereo not given) was read as Pf growth 48h -6%, NS1 inh -1%, Cycloheximide cs -1, Pf growth 96h inconclusive, SARS PLP yeast 1% and Shiga inhibitor -6.
Screening CC(=O)Nc1ccc2c(c1)nc(C)n2-c1ccccc1 returned Pf growth 48h 46%, NS1 inh 14%, Cycloheximide cs 13*, Pf growth 96h inconclusive, SARS PLP yeast 5% and Shiga inhibitor 36.
Screening c1ccc(Cn2c(CN3CCCC3)nc3ccccc32)cc1 returned Pf growth 48h inconclusive, NS1 inh 18%, Cycloheximide cs -5, Pf growth 96h 9.3µM*, SARS PLP yeast 4% and Shiga inhibitor -15.
Screening COc1ccc(S(=O)(=O)N2CCCCC2)cc1NC(=O)c1ccco1 returned Pf growth 48h -19%, NS1 inh 2%, Cycloheximide cs 1, Pf growth 96h inconclusive, SARS PLP yeast 3% and Shiga inhibitor -5.
Screening COc1ccc(C(=O)COC(=O)CNC(=O)c2ccc(Cl)cc2Cl)c(OC)c1 returned Pf growth 48h 3%, Pf growth 96h 19% and SARS PLP yeast -6%.
CSc1ccc(NC(=O)NCc2ccccc2)cc1 was read as Pf growth 48h 40%, NS1 inh -4%, Cycloheximide cs 44*, Pf growth 96h 118%, SARS PLP yeast 0% and Shiga inhibitor 91*.
For CC[C@H](NC(C)C)[C@H](O)c1ccc(O)c(O)c1 the results were Pf growth 48h inconclusive and Pf growth 96h 13µM*.
CCCn1c(N)c(N(CCOC)C(=O)/C=C/c2cccc(Cl)c2)c(=O)[nH]c1=O was read as Pf growth 48h 13%, Cycloheximide cs 8, Pf growth 96h 16%, SARS PLP yeast 0% and Shiga inhibitor -9.
Screening Oc1cc2c(cc1O)C1c3ccc(O)c(O)c3OCC1(O)C2 (stereo not given) returned Pf growth 48h inconclusive, NS1 inh 0%, Cycloheximide cs -1, Pf growth 96h 2.6µM*, SARS PLP yeast 0% and Shiga inhibitor -15.
`FC(F)(F)c1ccc2c(c1)N(CCCN1CCN(CCCl)CC1)c1ccccc1S2` gave Pf growth 48h 9.3µM*, NS1 inh 9%, Cycloheximide cs -3, SARS PLP yeast -1% and Shiga inhibitor 26.
For Cc1cccc(OCC(=O)Nc2ccccc2N2CCN(C)CC2)c1 the results were Pf growth 48h 5%, NS1 inh 4%, Cycloheximide cs -3, Pf growth 96h 8%, SARS PLP yeast 0% and Shiga inhibitor -14.
COc1ccccc1N1CCc2c(C)nc3c(OC)cccc3c21 was read as Pf growth 48h 13µM*, NS1 inh -3%, Cycloheximide cs 7, Pf growth 96h inconclusive, SARS PLP yeast 4% and Shiga inhibitor -6.
COCCNC(=O)CCn1c(=O)oc2ccccc21 was read as Pf growth 48h 13%, NS1 inh -1%, Cycloheximide cs 13, Pf growth 96h 10%, SARS PLP yeast 5% and Shiga inhibitor -3.
Screening COc1cc(C=Nc2c(C)cc(C)cc2C)ccc1OC(C)=O returned Pf growth 48h 5%, NS1 inh -3%, Cycloheximide cs 2, Pf growth 96h -2%, SARS PLP yeast 13% and Shiga inhibitor -12.
Screening Cc1ccc(N(C)S(=O)(=O)c2ccc3[nH]cc(C(=O)NCCCN4CCOCC4)c(=O)c3c2)cc1C returned Pf growth 48h 2.3µM*, NS1 inh -3%, Cycloheximide cs 4, Pf growth 96h inconclusive, SARS PLP yeast -5% and Shiga inhibitor -6.
`Cc1ccc(SCC(=O)Nc2ccc(F)cc2[N+](=O)[O-])cc1C` gave Pf growth 48h 1%, NS1 inh -13%, Cycloheximide cs -2, Pf growth 96h 3%, SARS PLP yeast 3% and Shiga inhibitor 12.
Screening O=C(CC(Cc1ccccc1)C(=O)O)Nc1ccc(F)cc1 (stereo not given) returned Pf growth 48h -16%, NS1 inh -2%, Cycloheximide cs -3, Pf growth 96h 2.3µM*, SARS PLP yeast 8% and Shiga inhibitor -7.
`CCOC(=O)N1CCN(C(=O)c2ccc3c(c2)NC(=O)/C(=C/c2ccccc2)S3)CC1` gave Pf growth 48h -9%, NS1 inh 13%, Cycloheximide cs 8, Pf growth 96h 15µM*, SARS PLP yeast 0% and Shiga inhibitor -2.
O=[N+]([O-])c1ccc(N2CCN(c3ccccc3)CC2)cc1 was read as Pf growth 48h 34%, NS1 inh -1%, Cycloheximide cs 2, Pf growth 96h -19%, SARS PLP yeast -7% and Shiga inhibitor -8.
For O=[N+]([O-])c1ccc(-c2nnc(S)n2-c2ccccc2)cc1 the results were Pf growth 48h 97%, NS1 inh 10%, Cycloheximide cs 28*, Pf growth 96h -32% and SARS PLP yeast -3%.
For CCC(CC)N=C1NS(=O)(=O)c2cc([N+](=O)[O-])ccc21 the results were Pf growth 48h inconclusive, NS1 inh 3%, Cycloheximide cs 0, Pf growth 96h inconclusive, SARS PLP yeast 1% and Shiga inhibitor 4.
COc1ccc(CCNC(=O)C23CN(Cc4ccccc4)CC2C(c2ccc([N+](=O)[O-])cc2)=NO3)cc1 (stereo not given) was read as Pf growth 48h 5.2µM*, NS1 inh 2%, Cycloheximide cs 7, Pf growth 96h inconclusive, SARS PLP yeast 0% and Shiga inhibitor 8.
For COc1cccc(/C=C/C(=O)N2CCN(S(=O)(=O)c3ccccc3)CC2)c1OC the results were Pf growth 48h 159%, NS1 inh -3%, Cycloheximide cs -3, Pf growth 96h inconclusive, SARS PLP yeast 2% and Shiga inhibitor -5.
Screening Cc1c(/C=N/NC(=O)CNc2ccccc2)c2ccccn2c1C(=O)c1ccccc1 returned Pf growth 48h 2.1µM*, NS1 inh inconclusive, Cycloheximide cs 1, Pf growth 96h 2.9µM*, SARS PLP yeast 0% and Shiga inhibitor -9.
Screening CC(=O)c1ccc(NC(=O)NCc2ccc(F)cc2)cc1 returned Pf growth 48h 19%[5.75 µM], NS1 inh -2%, Cycloheximide cs 14*, Pf growth 96h 23%, SARS PLP yeast 1% and Shiga inhibitor 6.
For COc1ccc(-c2nc(CSCC(=O)NC3CCCC3)c(C)o2)cc1OC the results were Pf growth 48h -17%, NS1 inh -4%, Cycloheximide cs -2, Pf growth 96h 0%, SARS PLP yeast -2% and Shiga inhibitor 2.
For Cc1ccc(O)c(C(=O)c2cnn(C(=O)c3cccc(S(=O)(=O)N(C)C)c3)c2)c1 the results were Pf growth 48h 17%, Pf growth 96h 6% and SARS PLP yeast 3%.
COc1ccc(C(C(=O)NC2CCCC2)N(C(=O)c2snc(-c3ccc(F)cc3)c2N)c2ccc(F)cc2)cc1 (stereo not given) was read as Pf growth 48h inconclusive, NS1 inh 12%, Cycloheximide cs -2, Pf growth 96h -4%, SARS PLP yeast 5% and Shiga inhibitor -15.
